# Test results reported in PubChem BioAssay (EPA / NIEHS).
# The source made the active and inactive calls. The calls were made as follows: active = hit-call score of the fitted dose curve at least 0.9, where 1 is the maximum; inactive = score below 0.9.
# Legend:
# [1] = Tanguay_ZF_120hpf_MUSC: Oregon State University Tanguay Lab 120 Hour Post-fertilization zebrafish Assay for Muscle Malformation (AID 2284401)
# How it was run: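 Scored as a binary brightfield endpoint at 120 hpf, fitted versus DMSO. Single dechorionated wild-type (Tropical 5D) zebrafish embryos per well, statically exposed at 28C from 6 hpf onward with final DMSO 0.64%.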
# [2] = UKN5_HCS_SBAD2_cell_viability: Viability Assessment in the University of Konstanz (UKN) Leist Lab Neurite Outgrowth Assay in human iPSC-derived immature Dorsal Root Ganglia Neurons (UKN5) (AID 2284056)
# How it was run: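 iPSC-derived immature peripheral neurons (SBAD2) seeded on Matrigel with CHIR99021, SU5402 and DAPT, dosed 1 h later for 24 h. Viability from Hoechst H-33342 and calcein-AM live staining, high-content imaging; bidirectional fit versus DMSO.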
# [3] = UKN5_HCS_SBAD2_neurite_outgrowth: University of Konstanz (UKN) Leist Lab Neurite Outgrowth Assay in human iPSC-derived immature Dorsal Root Ganglia Neurons (UKN5) (AID 2284070); settings: actives raise or lower the signal
# How it was run: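 Thaw, seed on Matrigel (100.000 cells/cm2), dose 1 h later; at 23 h live-stain with H-33342 and calcein-AM for 60 min; image at 24 h. Neurite area fitted bidirectionally vs DMSO.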
# [4] = UKN2_HCS_IMR90_neural_migration: University of Konstanz (UKN) Leist Lab Neural Crest Cell Migration Assay in human induced IMR90 Pluripotent Stem Cells (UKN2) (AID 2284204); settings: actives raise or lower the signal
# How it was run: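 High-content imaging of calcein-AM and Hoechst stained cells quantifies migration into a stopper-defined gap after 24 h compound exposure. Neural crest cells from IMR90 iPSC migrated 24 h in EGF/FGF N2-S medium before dosing; DMSO baseline.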
# [5] = UKN2_HCS_IMR90_cell_viability: Viability Assessment in the University of Konstanz (UKN) Leist Lab Neural Crest Cell Migration Assay in human induced IMR90 Pluripotent Stem Cells (UKN2) (AID 2284233);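 also: cells exposed to compound for 24 h after a 24 h migration phase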
# How it was run: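 After calcein-AM/Hoechst staining, viability is quantified by high-content fluorescence imaging, relative to DMSO, in iPSC (IMR90)-derived neural crest cells. Exposure lasts 24 h, starting after a 24 h migration period on PLO/laminin/fibronectin coating.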
structure (smiles),measurement,setting,value
CC(C)(C)C(=O)CC(=O)C(F)(F)C(F)(F)C(F)(F)F,outcome,[1],inactive
O=C(O)CCC(F)(F)C(F)(F)C(F)(F)F,outcome,[1],inactive
O=[As](O)(O)O,AC50,[2],4.31 µM (active)
same,AC50,[3],1.4 µM (active)
same,outcome,[4],inactive
same,AC50,[5],104 µM (active)
COC(=O)CCC(F)(F)C(F)(F)C(F)(F)C(F)(F)F,outcome,[1],inactive
O=C(O)C(F)(F)C(F)(F)C(F)(F)C(F)(F)C(F)(F)C(F)(F)C(F)(F)C(F)(F)C(F)(F)C(F)(F)C(F)(F)C(F)(F)F,outcome,[1],inactive
